# Reference: PubChem BioAssay AID1964107 (National Center for Advancing Translational Sciences (NCATS), 2024)
# About 360 (1.2%) of roughly 31,000 compounds were called active. Not shown: some 8% with an inconclusive outcome. This is one part of a sample in which actives are shown more often than they occur. A number with no mark means an inactive call. The call rests on the fitted dose curve.
# Target: Polyprotein P1234 (Chikungunya virus (strain S27-African prototype)) (UniProt Q8JUX6)
# Experiment: Primary qHTS for inhibitors of NSP2Pro chikungunya virus (CHIKV); further: nearly all actives have a fitted effect of over 60% in size
# Conditions: FRET peptide cleavage, fluorescence 1 h; series mostly up to 24.9 µM; activity change, negative = inhibition: at the top concentration
# From the text: PI: Natalia J. Martinez Ph.D. National Center for Advancing Translational Sciences (NCATS), National Institute of Health (NIH), Rockville, Maryland Chikungunya virus (CHIKV) is a mosquito-borne RNA virus that has emerged as one of the most important global arboviral threats in the last decade. Although the first CHIKV vaccine has recently been FDA approved for use in healthy adults at increased risk, to date, there are no available antiviral drugs for CHIKV infection. CHIKV nsP2 protease plays a crucial role in the processing of the viral polypeptide precursor to release enzymes required for viral replication, thus making it a promising drug target for antiviral discovery. Here, we established a high-throughput pipeline to identify small molecule inhibitors of nsP2 proteolytic activity. The pipeline is composed of a suite of 1,536-well in vitro assays to support quantitative high-throughput (qHTS) screening campaigns. Specifically, we developed a fluorescence resonance energy transfer (FRET)-based assay using a fluorogenic peptide substrate encompassing an endogenous cleavage site and purified recombinant protease domain (nsP2pro). Using this assay, we interrogated ~37,000 small molecules, including those in drug repurposing libraries as well as chemically diverse and medicinal chemistry-friendly compounds. Hits were selected for follow-up validation against full-length nsP2 and an additional peptide. FRET-based 1,536-well assays for papain, hepatitis C virus NS3-4A, and human furin proteases were implemented to characterize compound selectivity. […] Novel compounds were identified to be potential nsP2 inhibitors and molecular docking analyses were performed to explain the binding mode of selected hits. In vitro antiviral activity was evaluated for a subset of compounds using a high-throughput CHIKV infection assay. To our knowledge, the pipeline presented here is unprecedented for CHIKV antiviral discovery research.
# PROTOCOL TABLE (as described by Inglese J, Shamu CE and Guy RK. 2007) SEQUENCE No. (e.g., 1, 2, 3, etc.); […] (e.g., Cells, Incubation, Reagent, etc.); VALUE; DESCRIPTION. 1; Control / Compound; 20 nL; Echo 655 acoustic dispenser, Greiner 1536-well solid bottom black plate. 2; Enzyme; 4 uL; BioRAPTR FRD liquid dispenser (Beckman Coulter). 3; Incubation; 15 min; room temperature. 4; Reagent; 4 uL; 2.5 uM Peptide 2 substrate. 5; Incubation; 1 hr; room temperature. 6; Detection; Fluorescence; WiewLux microplate reader (PerkinElmer), 525 nm excitation, 598/25 nm emission. NOTES (numbers refer to sequence numbers above). 1. Briefly, 20 nL DMSO, positive control ZnAc (20nM final concentration), and test compounds were transferred into a 1,536-well solid bottom black plate (789176-F, Greiner One) via Echo 655 acoustic dispenser (Beckman Coulter). For primary screens, compounds were tested at 7 concentrations, 1:3 dilution points ranging from 25 uM to 34 nM. Follow-up confirmatory screens were carried out at 11 concentrations, 1:3 dilution points from 25 uM to 0.42 nM. 2. Four uL nsP2pro enzyme mix (150 nM final concentration) in 10 mM Tris-HCl pH 8.0 with 0.01% Tween 20 assay buffer was dispensed into the plate using a BioRAPTR FRD liquid dispenser (Beckman Coulter). 3. The plate was incubated at room temperature (protected from light) for 15 min 4. Four microliter of peptide 2 substrate (2.5 uM final concentration) in assay buffer was added to the plate. 5. After 1 hour, plates were immediately read on a ViewLux high-throughput CCD imager (Exposure = 10 sec, Gain = High, Speed = Slow, Binning = 2X). The above assay was also incorporated in the NCATS HTS facility41, which allowed for robotic liquid and compound dispensing, microplate handling, and fluorescence reading.. REFERENCE: Inglese J, Shamu CE and Guy RK, Reporting data from high throughput screening of small molecule libraries, Nature Chemical Biology, 2007, 3(8): 438-441. doi.org/10.1038/nchembio0807-438.
# On the % scale 0 is the no-effect control and ±100 the full control effect; potency means the concentration at half of the fitted maximal effect.
# Sequence of Polyprotein P1234 (Chikungunya virus (strain S27-African prototype)) (Q8JUX6 whole entry, looked up): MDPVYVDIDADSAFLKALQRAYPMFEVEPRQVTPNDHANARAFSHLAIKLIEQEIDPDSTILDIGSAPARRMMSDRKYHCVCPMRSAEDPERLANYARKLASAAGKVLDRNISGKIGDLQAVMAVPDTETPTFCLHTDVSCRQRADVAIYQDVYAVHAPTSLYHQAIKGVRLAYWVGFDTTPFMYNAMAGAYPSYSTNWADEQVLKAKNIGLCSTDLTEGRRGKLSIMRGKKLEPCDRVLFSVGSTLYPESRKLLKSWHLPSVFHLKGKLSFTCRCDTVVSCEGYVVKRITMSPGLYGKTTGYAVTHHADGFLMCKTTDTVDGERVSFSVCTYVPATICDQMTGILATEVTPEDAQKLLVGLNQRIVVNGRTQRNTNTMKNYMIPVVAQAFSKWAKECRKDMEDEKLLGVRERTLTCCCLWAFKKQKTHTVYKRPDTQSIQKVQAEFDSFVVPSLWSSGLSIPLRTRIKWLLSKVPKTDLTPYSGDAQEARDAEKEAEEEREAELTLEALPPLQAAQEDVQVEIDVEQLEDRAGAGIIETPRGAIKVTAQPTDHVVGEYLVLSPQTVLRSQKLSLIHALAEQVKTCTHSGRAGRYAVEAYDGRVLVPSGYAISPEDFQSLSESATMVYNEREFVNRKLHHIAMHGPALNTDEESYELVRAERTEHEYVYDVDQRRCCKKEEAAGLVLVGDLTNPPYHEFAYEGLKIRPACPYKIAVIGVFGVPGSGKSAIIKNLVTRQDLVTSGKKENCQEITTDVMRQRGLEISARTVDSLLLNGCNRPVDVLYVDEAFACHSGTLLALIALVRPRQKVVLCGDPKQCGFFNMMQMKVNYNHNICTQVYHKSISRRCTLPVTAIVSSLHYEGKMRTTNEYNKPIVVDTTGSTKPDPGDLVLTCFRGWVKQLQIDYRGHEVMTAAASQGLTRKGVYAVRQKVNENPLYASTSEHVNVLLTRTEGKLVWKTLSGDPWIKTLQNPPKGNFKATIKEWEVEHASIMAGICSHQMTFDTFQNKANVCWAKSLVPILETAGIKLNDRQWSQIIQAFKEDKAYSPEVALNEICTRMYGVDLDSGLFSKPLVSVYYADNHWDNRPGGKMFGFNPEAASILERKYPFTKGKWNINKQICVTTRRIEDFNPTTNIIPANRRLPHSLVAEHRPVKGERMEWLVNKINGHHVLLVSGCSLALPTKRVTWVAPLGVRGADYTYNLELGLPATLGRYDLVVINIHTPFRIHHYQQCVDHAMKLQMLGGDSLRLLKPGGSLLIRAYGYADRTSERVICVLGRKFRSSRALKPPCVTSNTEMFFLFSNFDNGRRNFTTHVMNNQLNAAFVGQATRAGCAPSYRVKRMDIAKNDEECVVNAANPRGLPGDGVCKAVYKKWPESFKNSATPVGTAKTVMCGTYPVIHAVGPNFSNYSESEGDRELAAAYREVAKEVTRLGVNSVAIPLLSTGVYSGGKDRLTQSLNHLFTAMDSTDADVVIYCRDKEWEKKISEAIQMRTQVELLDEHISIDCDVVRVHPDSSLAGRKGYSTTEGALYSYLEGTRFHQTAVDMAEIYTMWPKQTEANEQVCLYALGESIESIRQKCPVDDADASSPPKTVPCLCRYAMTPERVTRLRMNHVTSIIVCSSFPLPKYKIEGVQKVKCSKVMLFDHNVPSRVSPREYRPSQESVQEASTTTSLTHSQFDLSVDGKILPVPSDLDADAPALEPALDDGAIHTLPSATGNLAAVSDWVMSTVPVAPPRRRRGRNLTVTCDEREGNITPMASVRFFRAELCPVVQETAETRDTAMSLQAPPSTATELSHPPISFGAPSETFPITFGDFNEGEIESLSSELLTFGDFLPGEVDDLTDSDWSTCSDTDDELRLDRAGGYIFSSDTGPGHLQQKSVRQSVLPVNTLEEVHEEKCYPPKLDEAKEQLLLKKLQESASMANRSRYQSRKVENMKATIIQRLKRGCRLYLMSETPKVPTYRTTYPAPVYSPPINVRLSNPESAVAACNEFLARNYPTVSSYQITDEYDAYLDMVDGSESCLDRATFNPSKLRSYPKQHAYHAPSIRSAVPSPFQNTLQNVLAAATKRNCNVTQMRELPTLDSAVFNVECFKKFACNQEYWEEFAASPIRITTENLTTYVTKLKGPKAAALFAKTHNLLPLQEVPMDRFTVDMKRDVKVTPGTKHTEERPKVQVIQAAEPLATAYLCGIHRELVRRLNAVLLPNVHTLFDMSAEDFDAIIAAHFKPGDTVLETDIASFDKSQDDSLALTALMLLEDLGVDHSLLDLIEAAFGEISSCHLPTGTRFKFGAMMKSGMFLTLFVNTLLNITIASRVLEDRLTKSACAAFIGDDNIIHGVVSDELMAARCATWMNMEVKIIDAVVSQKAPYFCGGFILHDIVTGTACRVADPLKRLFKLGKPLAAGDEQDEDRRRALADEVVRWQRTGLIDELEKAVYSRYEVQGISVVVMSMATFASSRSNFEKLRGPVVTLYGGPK
Compound,"activity change, negative = inhibition",outcome,Potency
Cc1ccccc1-c1nc(NCc2ccc(-c3cccnc3)cc2)c2ccccc2n1,-3.76%,,
COc1ccc(C2=NS(=O)(=O)N(C)C(C(=O)NC(C)c3ccccc3)=C2)cc1 (stereo unspecified),-13.3%,,
COCC(=O)N(C[C@H]1O[C@@H](CC(=O)NC2CC2)[C@H](O)[C@@H]1O)C[C@H]1O[C@@H](CC(=O)NC2CC2)[C@H](O)[C@@H]1O,,inactive,
O=C(CCc1cn(Cc2ccc(F)cc2)c2ccccc12)NC1CCCCC1,-6.32%,,
O=C(Nc1nc(-c2ccccc2)cs1)c1ccncc1NS(=O)(=O)c1ccc(Cl)cc1,2.25%,,
O=C(c1nc(-c2ccsc2)c2cnccn12)N1CCCC1,-15.1% [at 39.2 µM],,
COc1ccc(CNC(=O)c2cc3c(s2)CN(C2CC2)C3)cc1OC,,inactive,
CN1CCN(C(=O)c2ccc(-c3cnc4c(O)ccc(C(=O)O)c4c3)cc2)CC1,,inactive,
Cc1cc(C)nc(NS(=O)(=O)c2ccc(NC(=O)c3cc(=O)c4ccc(C)c(C)c4o3)cc2)n1,-9.45%,,
O=C(Nc1ncc(Cc2ccc(C(F)(F)F)cc2)s1)c1cnc(-c2ccccc2)o1,-4.65%,,
COCCNc1ncnc2c1c(-c1ccccc1)cn2-c1ccc(C)c(Cl)c1,-18.5%,,
COc1ccc(Cl)cc1S(=O)(=O)N1CCC(c2ccncc2)CC1,-8.44%,,
Cc1cccc(NC(=O)CSc2ncc(-c3ccccc3)[nH]2)c1C,-16.9%,,
CCOc1ccc(NC(=O)c2c(NC(=O)Cc3ccccc3)sc3c2CCCCC3)cc1,,,8.91 µM (active)
COc1ccc(NC(=O)CSc2nnc(-c3nnn(-c4ccc(F)cc4)c3C)o2)cc1,-14.4%,,
CC(NC(=O)c1cc(Sc2ccc(F)cc2F)nc2ccccc12)c1ccccc1 (stereo unspecified),-18.2%,,
CN[C@H]1CN(c2ccc3c(=O)c(C(=O)O)cn(-c4nccs4)c3n2)C[C@@H]1OC,-5.01% [at 5.1 µM],,
COc1ccc(CN2CCN(CCCSc3cc(C(C)(C)C)c(O)c(C(C)(C)C)c3)CC2)c(OC)c1OC,11.3% [at 5.1 µM],,
C[C@@H]1[C@H](O)[C@@H]2OC(=O)C3=C2[C@H](CCC3)[C@@]12C[C@@H](c1ccoc1)OC2=O,,,5.44 µM (active)
COc1ccc(CCNS(=O)(=O)c2cc(-c3cc(C)no3)ccc2C)cc1OC,-12.3%,,
Cc1noc(C)c1S(=O)(=O)N1CC(C(=O)NC2CCCCC2)C2(CCOCC2)C1 (stereo unspecified),-2.85%,,
Fc1cc(Nc2nc(-c3ccncc3)nc3ccccc23)ccc1N1CCCCC1,,inactive,
Cc1cc(F)ccc1NC(=O)CCC1CCCN(C(=O)c2ccc(Cl)s2)C1 (stereo unspecified),-2.75%,,

Compound,"activity change, negative = inhibition",outcome,Potency
O=C(CN1CCOC1=O)N1CCn2nc(C(O)Cc3ccccc3)cc2C1 (stereo unspecified),-4.53%,,
CC1CCN(S(=O)(=O)c2ccc3c(ccn3CCC(=O)NCc3ccc(N(C)C)cc3)c2)CC1,-2.09%,,
COc1cc(OC)cc(C(=O)NCCc2csc3nc(-c4ccccc4F)nn23)c1,-4.65%,,
O=C(NCc1ccc(Cl)cc1)c1cc(-c2ccc[nH]2)n[nH]1,,,8.91 µM (active)
O=S(=O)(c1ccc2c(c1)OCCCO2)N1CCN(S(=O)(=O)c2c(F)cccc2F)CC1,-1.31%,,
COc1ccccc1CC(=O)N1CCc2c(nc3cc(-c4ccccc4Cl)[nH]n3c2=O)C1,,inactive,
CCOc1ccc(CCNC(=O)c2cc3ccccc3n2Cc2cccc(C)c2)cc1OCC,-6.04%,,
COc1ccc(Cc2nc3ccc(C(=O)NCc4ccccc4Cl)cc3o2)cc1,-15.7%,,
Fc1ccc(CSc2nc(NCc3ccccc3)c3ccccc3n2)cc1,3.47%,,
Cc1cc(C(=O)Nc2cccc(C(F)(F)F)c2)c2c(C)nn(-c3cccc(F)c3)c2n1,46.5%,,
CCOc1ccc(N(Cc2ccccc2)C(=O)c2nc(SCC)ncc2Cl)cc1,4.15%,,
CC(C)(O)c1ccc2c(c1)C(=O)CC1[C@](C)(CO)CCC[C@]21C (stereo partly specified),154%,,
CCC(CC)c1nn2cc(-c3ccccc3)nc2s1,-32.1%,,
CCCCNc1nc(C)nc2c1nc(-c1ccccc1)n2CCCCN(CC)CC,,inactive,
COc1ccccc1-c1nnc2n1N=C(c1ccc(OC(F)F)c(OCC3CC3)c1)CS2,-5.34%,,
Cc1nn(C(C)C(=O)NCCc2ccccc2)c(=O)c2c1sc1ccccc12 (stereo unspecified),-15.8%,,
CCCN1CCc2nc(N3CCN(C)CC3)ncc2C1,20.9%,,
CCc1ccc(C(=O)CC2(O)C(=O)N(CCc3ccccc3)c3ccc(Br)cc32)cc1 (stereo unspecified),-13.5%,,
CCc1ccc(NC(=O)C(=O)NNC(=O)Cc2ccc(Cl)c(Cl)c2)cc1,,inactive,
CN(Cc1ccccc1)C(=O)c1cn(C)c2ccc(S(=O)(=O)N(C)C3CCCCC3)cc2c1=O,-8.33%,,
Cc1nc(C)c(-c2ccc3ncnc(N(C)Cc4sccc4C)c3c2)s1,3.77%,,
Cc1ccc(C(=O)NC2CCN(C#N)CC2)cc1,-7.02%,,
COc1ccccc1CNC(=O)CN1CCCC(CO)(CC2CC2)C1 (stereo unspecified),,inactive,
